Results on 94 compounds are retold here after PubChem BioAssay AID493008 (The Scripps Research Institute Molecular Screening Center, 2010).

Screen size: about 340,000 compounds; about 800 (0.24%) were called active.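 Rule for the calls: active = activation above the mean over all tested compounds plus 3 SD (cut at about 30% in these data); inactive = the rest.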 The full list was thinned out, with actives kept by preference.

For the experiment, the target named is Troponin I, cardiac muscle (Homo sapiens) + Troponin T, cardiac muscle (Homo sapiens) + Troponin C, slow skeletal and cardiac muscles (Homo sapiens) (UniProt P19429+P45379+P63316). Put plainly: cardiac RTF calcium sensitivity activators, primary screen, biochemical, IANBD-TnC fluorescence, EC20 calcium (AID 493008).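 Note: rise in fluorescence read as greater calcium sensitivity of cardiac thin filaments.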 As to conditions: IANBD-labeled TnC RTF fluorescence at EC20 calcium; at 7.2 µM; hits give high values; 0% EC20 calcium, 100% full calcium.
Take `CCn1cc(C(=O)N2CC=C(c3ccccc3)CC2)c(=O)c2ccc(C)nc21`: the activation is -3.54% (inactive). Turning to `CC(C)NC(=O)N1CCN(c2ccncc2S(=O)(=O)N2CCCCC2)CC1`, the activation is 1.09% (inactive).

Consider `Cc1ccc(C(=O)O)c(NC=O)c1OCc1ccccc1`, for which the activation is -0.38% (inactive). Then `COc1ccc(N2CC(C(=O)N[C@@H](C)C(=O)N3CCCCC3)CC2=O)cc1` (some centres undefined), with 2.39% (inactive).

For the compound `COc1ccc(-c2onc3ccc(C(C)=O)cc23)cc1`, the activation was 42.2% (active).

On to `Cc1cc(OC(C)C(=O)NC2CC(C)(C)NC(C)(C)C2)c2c(C)cc(=O)oc2c1` (centres undefined), for which the activation was -6.45% (inactive). Take `C[C@H](NC(=O)c1[nH]cnc1C(=O)Nc1nccs1)c1ccccc1`: the activation was -1.35% (inactive).

Turning to `C=CCNc1nnc(C)c2ccccc12`, the activation was 6.46% (inactive). Then `O=C(NC(Cc1c[nH]c2ccccc12)C(=O)N/N=C/c1ccc(Br)cc1)c1cccs1` (centres undefined), with -5.25% (inactive); and `COc1ccc(C(=O)Oc2ccc(-c3nnco3)cc2)cc1S(=O)(=O)N1CCOCC1`, with 5.67% (inactive). Then `N#C/C(=C\c1ccc(N2CCOCC2)o1)C(=O)N1CCOCC1`, with 114% (active); and `COc1ccc(OC)c(NC(=O)c2ccc3c(c2)C(=O)N(c2ccc(OC(C)=O)cc2)C3=O)c1`, with 1.02% (inactive). Under `CN(O)C(=S)c1ccccc1` stands -1.46% (inactive).

With `N#C/C(=C/c1ccc(N2CCCCC2)o1)C(=O)NCCc1c[nH]c2ccccc12`, the activation is 98.5% (active).

Consider `COc1cc(C(=O)N2C(=O)c3cccc(N)c3C2=O)cc(OC)c1OC`, for which the activation is -5.72% (inactive). Under `Oc1ccc(-c2nc3ccccc3nc2-c2ccc(O)cc2O)c(O)c1` stands 2.23% (inactive).

On to `O=C(CCC(=O)N1CCCC1)Nc1ccc([N+](=O)[O-])cc1`, for which the activation is -1.36% (inactive).

On to `CN1C(=O)c2cccc3c(N)ccc(c23)C1=O`, for which the activation is 1160% (active).

With `N#C/C(=C\C1=C(N2CCOCC2)C(=C\c2ccccc2)/CC1)C(=O)Nc1ccccc1F`, the activation was 11.9% (inactive). Under `CCOc1cc(-c2cc(-c3ccc(NC(C)=O)cc3)nc(N)c2C#N)ccc1O` stands -2.6% (inactive); under `S=C(Nc1ccccc1)Nc1ccc2ccccc2c1`, -10.4% (inactive). Take `O=C(c1cc2sccc2n1Cc1ccc(F)cc1)N1CCc2ccccc21`: the activation is -0.47% (inactive). Then `CC1CCCN(S(=O)(=O)c2ccc(-c3ccc(=O)[nH]n3)o2)C1` (centres undefined), with 0.69% (inactive); and `COc1ccc(CNC(=O)COC(=O)C2=Cc3ccccc3OC2)cc1`, with -9.53% (inactive); and `CCOc1ccc(-n2cnnn2)cc1S(=O)(=O)N1CCC(C)CC1C` (centres undefined), with -1.75% (inactive). Under `CCN1CCN(c2ccc(S(=O)(=O)N3CCCCC3)cc2NC(=O)c2cccc(NC(C)=O)c2)CC1` stands -0.39% (inactive); under `COCCCNC(=O)C1CCN(c2ccc(N3CCOCC3)nn2)CC1`, 1.09% (inactive); under `Cc1ccc(C(=O)N/C(=C/c2ccco2)C(=O)NCCc2c[nH]c3ccccc23)cc1C`, -3.2% (inactive). With `O=C(/C=C(O)/C=C/c1ccc(O)cc1)/C=C/c1ccc(O)cc1`, the activation is 40.2% (active). Under `COc1ccc(CNCCCO)cc1OC` stands 2.52% (inactive); under `Cc1ccccc1NC(=O)c1ccc(COc2ccc3c(C)cc(=O)oc3c2)cc1`, 1.18% (inactive); under `CCCN(CCC)c1nc2c(C)cccn2c(=O)c1/C=C1/SC(=S)N(Cc2ccco2)C1=O`, 34% (active). As to `Cc1nc(N)sc1-c1ccccc1`, the activation was -3.97% (inactive).

Consider `CCOC(=O)c1cc2n(c1N)-c1ccccc1C2=O`, for which the activation was 40.9% (active). As to `CCCCCNC(=O)C1c2ccccc2Oc2ccccc21`, the activation was 4.69% (inactive). For the compound `O=C(CSc1ncccn1)N1CCCC1`, the activation was 4.22% (inactive).

Take `Oc1[nH]c2ccccc2c1N=Nc1c(F)c(F)c(F)c(F)c1F`: the activation was 3.02% (inactive). Then `CC1=C(C(=O)OCc2ccccc2)C(c2ccco2)n2ncnc2N1` (centres undefined), with 8.65% (inactive); and `Cc1ccc(/C=C2/SC(=S)N(CCC(=O)NCCCN3CCOCC3)C2=O)cc1`, with 2.69% (inactive); and `O=C(CCN1C(=O)[C@@H]2Cc3ccccc3CN2C1=O)NCCc1ccccc1`, with -2.53% (inactive). Under `CC1=C(C(N)=O)C(c2ccc(Br)cc2)n2ncnc2N1` (centres undefined) stands -0.09% (inactive); under `O=C(c1cc(-c2ccc(O)cc2)on1)N1CCCc2ccccc21`, 6.06% (inactive); under `COc1ccc(C(=O)COC(=O)C(O)c2ccccc2)c(OC)c1` (centres undefined), 3.19% (inactive). Under `O=C(COC(=O)c1ccncc1)Nc1ccc2c(c1)OCO2` stands -5.52% (inactive).

As to `COC(=O)Cc1c(-c2[nH]c3ccccc3c2CC(=O)OC)[nH]c2ccccc12`, the activation is 0.63% (inactive). Under `Cc1ccc(CNC(=O)c2ccc3c(c2)S(=O)(=O)c2ccccc2C3=O)cc1` stands -0.11% (inactive); under `COc1ccc(OC)c(CCNC(=O)c2nn(C)c3c2CS(=O)(=O)c2ccccc2-3)c1`, -2.91% (inactive); under `Cc1c(C)n2c(SCC(=O)NC3CCCC3)nnc2[nH]c1=O`, 0.28% (inactive). As for `COc1ccc(NC(C(=O)Nc2cccc(C(C)=O)c2)c2ccccc2)cc1` (centres undefined), the activation is 2.77% (inactive). Then `N#Cc1c(NCCO)ccc([N+](=O)[O-])c1NCCO`, with -0.27% (inactive); and `CC(C)OC(=O)C(C#N)c1nc2ccccc2nc1N1CCN(Cc2ccccc2)CC1` (centres undefined), with -2.43% (inactive); and `Cc1nn(-c2ncccn2)c2c1C(=O)CC(C)(C)C2Br` (centres undefined), with 1.48% (inactive).

In the case of `CCOC(=O)/C=C/C(=O)OCC(=O)NC(c1ccccc1)c1ccccc1`, the activation was -0.28% (inactive). Then `C=CCNc1nnc(SCC(=O)N2CCCCC2)c2ccccc12`, with 33.8% (active). Then `COc1ccc([N+](=O)[O-])cc1NC(=O)CC1SC(=Nc2cccc(C)c2C)N(/N=C(\C)c2ccc(C)cc2)C1=O` (centres undefined), with -1.84% (inactive); and `Cc1cc(C)c(/C=C2\C(=O)Nc3ccccc32)[nH]1`, with 149% (active). Then `O=c1ccc(S(=O)(=O)N2CCCC2)cn1Cc1nc(-c2ccccc2)no1`, with -2.09% (inactive); and `O=C(CC12CC3CC(CC(C3)C1)C2)Nc1ccc2c(c1)COC2=O`, with -1.12% (inactive).

As for `O=C(OCCOc1ccccc1Cl)c1cc(S(=O)(=O)N2CCCCC2)ccc1N1CCOCC1`, the activation was -4.46% (inactive). In the case of `CCN(CC)CCCC(C)n1c2nc(=O)[nH]c(=O)c-2nc2cc(Cl)ccc21` (centres undefined), the activation is 1960% (active). Then `Cc1[nH]c(N)nc(=S)c1CCCNc1ccccc1`, with -2.1% (inactive); and `CCCNCc1cc(OCC)c(OCC(=O)Nc2ccccc2)cc1Br`, with 4.49% (inactive). Then `CCOC(=O)CC(NC(=O)C1c2ccccc2Oc2ccccc21)c1ccc(C)cc1` (centres undefined), with 4.5% (inactive); and `Cc1ccc2oc(=O)ccc2c1`, with -3.77% (inactive); and `COc1ccc(C(CNCC(=O)Nc2ccccc2F)N(C)C)cc1` (centres undefined), with -1.39% (inactive). Regarding `C=CCC[C@@H](Cc1ccc(F)cc1)C(=O)OC[C@H](Cc1c[nH]c2ccccc12)NC(=O)[C@@H](CC=C)CC(=O)N(CCO)Cc1ccccc1`, the activation was -0.54% (inactive). Then `CCOC(=O)/C(C#N)=C/c1ccc(N2CCN(Cc3ccccc3)CC2)cc1`, with 42.2% (active). Then `Brc1ccc(C2=CC(c3ccco3)n3ncnc3N2)cc1` (centres undefined), with 245% (active); and `Cn1c(=O)c(=O)n(C)c2cc(S(=O)(=O)NCCN3CCN(c4ccccc4F)CC3)ccc21`, with -1% (inactive); and `CCCCNC(=O)C(C)N(CCN(C)C)C(=O)CCCCCN1C(=O)NC(c2ccc(Cl)cc2)C(C(=O)OCc2ccccc2)=C1C` (centres undefined), with -4% (inactive).

In the case of `CCCCC(CC)CNCc1cccn1CCN1CCOCC1` (centres undefined), the activation was -0.42% (inactive). Then `Cn1cccc1C(=O)N1CCc2ccccc2C1`, with 1.33% (inactive); and `S=C(Nc1ccc2c(c1)OCO2)N1CCCC1`, with 8.04% (inactive); and `ClC1(Cl)CC1CSc1ncn[nH]1` (centres undefined), with 2.22% (inactive). Then `CC1(C)CC(=O)C/C(=N\NC(=O)c2cccs2)C1`, with 9.93% (inactive); and `Cc1ccc(S(=O)(=O)n2cccc2CO)cc1`, with 3.89% (inactive).

Consider `CC(C)c1nnc(NC(=O)CCC(=O)N2CCN(c3cccc(Cl)c3)CC2)s1`, for which the activation was -4.73% (inactive). Then `COCCCNC(=O)CNC(=S)N(Cc1cc(OC)c(OC)c(OC)c1)C1CCCC1`, with -8.44% (inactive). In the case of `Cc1ccsc1-c1cc(C(=O)O)c2c(ccc3ccccc32)n1`, the activation is 2.92% (inactive). Then `O=C(O)/C=C/c1ccc(OCCCF)cc1`, with -2.79% (inactive).

As for `Cc1cccc(N=Nc2c(O)[nH]c3ccc(F)cc23)c1`, the activation is 31.3% (active). Under `CCOc1ccc(C2c3[nH]c4ccccc4c3CCN2Cc2cccn2-c2ncccn2)cc1` (centres undefined) stands 1.17% (inactive); under `CCc1ccc(CN(C)C(=O)CCc2nnc(-c3ccc(-c4ccccc4)cc3)o2)nc1`, -1.69% (inactive). Under `OC1CCCN(c2ncnc3c2nnn3Cc2c(F)cccc2Cl)C1` (centres undefined) stands 6.74% (inactive); under `COc1ccccc1C(=O)Nc1nc2nc(-c3ccccc3)cc(=O)n2[nH]1`, 5.39% (inactive); under `CC(C)(C)c1ccc(/C=C/C(=O)NC2CCS(=O)(=O)C2)cc1` (centres undefined), 8.91% (inactive).

Take `COc1ccc(OC)c(Cc2cnc3nc(N)nc(N)c3c2C)c1`: the activation is 0.81% (inactive). For `O=C(/C=C/c1ccc2c(c1)OCCO2)c1ccc(O)cc1`, the activation was -0.07% (inactive). Under `CCCC(O)(CCC)C(=O)NN(C(=O)CCl)c1cccc(C)c1` stands -2.77% (inactive); under `CN(C)c1ccc(/C=C2\NC(=S)N(Cc3ccccc3)C2=O)cc1`, 66% (active). Under `COc1ccc(OC)c(S(=O)(=O)Nc2cccc(-c3ccc4nncn4n3)c2)c1` stands -5.2% (inactive). Then `O=C(Nc1cccc(F)c1)c1coc(=O)c(Br)c1`, with 2.96% (inactive).

For the compound `CCOc1cc(/C=C(\C#N)c2nc(-c3cccs3)c(NC(C)=O)s2)ccc1O`, the activation was 53.3% (active). Under `CSC1=NCCN1C(=O)Cc1cccc2ccccc12` stands -2.5% (inactive).
